Molecules are shown by their SMILES. The whole screen tested about 48,000 compounds, of which about 13,000 (27%) showed an effect of 50% or more. The list shows a part of the results.

The test system of the test is Wolbachia pipientis. The test can be described thus: Anti-Wolbachia Cell-Based Screen. In kind it is functional. Set-up: scale not given: in the data most compounds retested in dose-response had high values. The conditions noted are these: 5 µM.
For the compound `COC(=O)C1CN(CC(=O)Nc2ccccc2Cl)c2ccccc21` (stereo not drawn), the “Percent Effect” value was 8.149%.
With `O=C(O)CCCc1ccc2c(c1)CC(=O)N2`, the “Percent Effect” value is on record as -9.679%.
The figure for `O=C(NCCN1CCCC1)c1nc2c(o1)CN(c1ncccn1)C2` is -7.93%.
To `CN(C)C1CCCN(C(=O)c2cccc(-c3ncc[nH]3)c2)CC1` (stereo not drawn) belongs 2.392%; to `CN1CC2(CCN(C(=O)c3ccc(=O)n(C)c3)CC2)CC1=O`, 119.6%.
The figure for `CNC(=O)N1CCC2(CC1)c1ncc(C)n1CCN2C.O=C(O)C(F)(F)F.O=C(O)C(F)(F)F` is 93.19%.
Turning to `COc1ccsc1C(=O)NC1CCN(c2ccc(C#N)cc2)CC1`, the “Percent Effect” value is on record as -30.88%.
In the case of `CN(C)CCN1CC2(CCCN(c3ccc(Cl)cn3)C2)CCC1=O` (stereo not drawn), the “Percent Effect” value stood at -8.264%.
To `CCc1cnc(NCCSc2cnn[nH]2)nc1` belongs 4.76%; to `CC(C)(C(=O)NCC(N)=O)c1ccccc1F`, -10.57%; to `O=c1cccnn1CC1CN(c2ncc(F)cn2)Cc2nccn2C1` (stereo not drawn), 114.7%.
The figure for `Cn1ccnc1-c1cn(CCCc2nnc(N)s2)nn1` is 101%; for `CCC(C)CNC(=O)[C@@H]1CCCN1c1nccc(Nc2ccccc2)n1` (stereo partly drawn) it is 83.24%.
The figure for `N#Cc1cccc(CN2CCC3(CC(C(=O)NCC4CC4)=NO3)C2)c1` (stereo not drawn) is -1.937%; for `N#Cc1cnc(NCCCN2C(=O)COc3ccccc32)c(Cl)c1` it is 9.033%.
On to `O=C(CCc1nc2cccnc2[nH]1)NCc1ccc2c(c1)OCO2`, for which the “Percent Effect” value came out at 27.54%.
Take `CCc1ccc(OCC(O)CN2CCN(CCO)CC2)cc1.Cl.Cl` (stereo not drawn): the “Percent Effect” value was found to be 85.64%.
The figure for `O=C(NCCNc1ccc(C(F)(F)F)cn1)c1cncc(Br)c1` is 0.7864%; for `CC(C)NC(=O)C1CCC2(CCN(c3ncccn3)CC2)CO1` (stereo not drawn) it is -6.885%.
To `O=C(CCc1cc(Cl)no1)N1CCN(CCn2cncn2)CC1` belongs -9.479%; to `CNC(=O)C1CCN(c2ncnc3c2CCN(C(=O)C2CC2)C3)C1` (stereo not drawn), -3.996%; to `c1ncn(CC2CCCN(Cc3noc(C4CC4)n3)C2)n1` (stereo not drawn), 115%.
The figure for `O=C(NS(=O)(=O)Cc1ccc(F)cc1)C1CCc2ccccc21` (stereo not drawn) is 9.1%; for `CCC1=NC2(CCC(C(=O)Nc3ccc(C)nc3)CC2)C(=O)N1C` (stereo not drawn) it is 107.3%.
Regarding `Cc1cccc(S(=O)(=O)N2CC[C@H]3[C@H]2CCN3c2ncccn2)c1.O=C(O)C(F)(F)F`, the “Percent Effect” value was -3.796%.
As to `O=C(CSC1=NS(=O)(=O)c2cc(F)ccc2N1)Nc1ccc(Cl)c(Cl)c1`, the “Percent Effect” value turned out to be 112.6%.
To `CCOCCN1CCN(Cc2nnc(-c3ccco3)o2)CC1` belongs 1.125%; to `O=c1[nH]c2nc(NC3CC3)ncc2c(=O)n1-c1ccc(F)cc1`, 8.247%.
To `Fc1cccc(N2CCOC3(CCCN(c4nncs4)C3)C2)c1` (stereo not drawn) belongs -6.078%.
The figure for `CC(C)c1n[nH]c(C2CN(C(=O)Cn3ccccc3=O)CCO2)n1` (stereo not drawn) is 111.9%; for `C=C/C=c1\c(=C/C)oc2c(NCc3ccccc3)nc(C)nc12` it is 116.4%; for `COCc1nc2cc(NCc3cc[nH]n3)ccc2o1` it is -2.175%.
For `CSc1cc2c(cc1NC(=O)NCC(=O)N(C)C)OCCO2`, the “Percent Effect” value is on record as -7.029%.
The figure for `Cc1noc(-c2ccnc(N3CCC(N4CCCC4)CC3)c2)n1` is -2.845%.
To `O=C(C[S+]([O-])Cc1csc(C2CCCC2)n1)NC1CCCC1` (stereo not drawn) belongs -2.557%.
To `O=C(c1csc(-c2cccs2)n1)N1CCN2CCCCC2C1` (stereo not drawn) belongs 1.576%; to `COc1cccc(C2CCCN2Cc2nc3c(cnn3C)c(=O)[nH]2)c1` (stereo not drawn), -3.209%; to `CNC(=O)[C@@]12CCO[C@@H]1CCN(Cc1ccc3c(c1)OCO3)C2.O=C(O)C(F)(F)F`, 92.17%.
Take `CCN(CC)C(=O)c1cnc(Sc2nccn2C)c(Cl)c1`: the “Percent Effect” value amounted to -3.996%.
To `O=C(CS(=O)(=O)Cc1cc(Cl)c2c(c1)OCO2)N1CCCCCC1` belongs 135.5%.
With `Cc1ncc2c(n1)CCN(C(=O)Cc1c(C)noc1C)C2`, the “Percent Effect” value is on record as -7.344%.
The figure for `CCc1c(C(=O)Nc2ccc(F)c(C(=O)NC)c2)cnn1CC(C)C` is 115.2%.
To `COc1ccc(C)cc1-n1c(COC(C)C)n[nH]c1=O` belongs 0.04984%.
As for `NC(=O)N1CCC2(CCN(Cc3cccc(F)c3)CC2)CC1.O=C(O)C(F)(F)F`, the “Percent Effect” value is 7.684%.
The figure for `Cc1nn(C)cc1-c1ccnc(N(C)Cc2ccoc2)n1` is -63.97%; for `CN(C)C(=O)c1csc(-c2ccoc2)n1` it is -7.541%; for `Cn1ccnc1COc1ccc(CN2CCN(CCO)CC2)cc1` it is -5.223%.
The figure for `Cc1cnn(CC2CCCN2c2ncnc3ccccc23)c1` (stereo not drawn) is -22.63%; for `Cc1nc(C)c(CC(=O)Nc2nnc(C)s2)c(=O)[nH]1` it is -6.123%; for `Cc1ccoc1C(=O)N1C[C@@H]2[C@@H](C1)OCC(=O)N2Cc1cccnc1.O=C(O)C(F)(F)F` it is 8.295%.
To `Cc1ncccc1Oc1nccnc1C1CCN(S(C)(=O)=O)CC1` belongs 120.9%; to `CC(C)N1CCN(CCn2cnc3c(F)cccc3c2=O)CC1`, -1.52%.
Turning to `COc1ccc(C(CO)NC(=O)Nc2cccc(C(C)=O)c2)cc1` (stereo not drawn), the “Percent Effect” value was -19.79%.
`Nc1nccc(-c2c[nH]nc2C2CCCCC2)n1`: the “Percent Effect” value is listed as -15.86%.
To `Cc1ccc([C@@H]2CN(C(=O)c3ccoc3C)C[C@H]2NC(=O)C2CC2)cc1` belongs -4.07%; to `O=C(CCn1cccn1)NS(=O)(=O)N1CCCc2ccccc21`, -12.53%.
For `CCC(=O)N1CCC(Cc2cnc(Nc3cnccn3)cn2)CC1`, the “Percent Effect” value is reported as 88.17%.
The figure for `CC(NC(=O)c1cccc(CN2CCN(C)CC2)c1)c1ccccn1` (stereo not drawn) is -0.367%.
To `CCc1noc(CN(C)C(=O)COc2cc(Cl)cc(Cl)c2)n1` belongs -5.267%; to `COc1ccc(CN2CCOC3(CCCN(c4nnc(C)o4)C3)C2)cc1.O=C(O)C(F)(F)F` (stereo not drawn), -9.107%; to `CCOCc1nc(-c2cccc(OC)c2OC)n(C2CCN(C)CC2)n1`, 115.7%.
To `COc1ccc(CCc2nnc(NC(=O)C3CC34CCC4)s2)cc1OC` (stereo not drawn) belongs 134.8%; to `COc1ccc(OCc2nc3cc4c(cc3c(=O)o2)OCCCO4)cc1`, -25.33%.
Regarding `Cn1cccc1C(=O)NCc1cnc2n1CCN(C(=O)N1CCCC1)C2`, the “Percent Effect” value is listed as 10.49%.
As to `Cc1cc(N2CCC3(CCC(=O)N(CC4CC4)C3)CC2)nc(N)n1`, the “Percent Effect” value is -10.67%.
As to `Cc1nn(C)c(N2CCOCC2)c1CNCc1nccs1`, the “Percent Effect” value was -7.203%.
The figure for `Cc1nn(-c2ccccc2)nc1C(=O)NCC(c1ccsc1)N(C)C` (stereo not drawn) is -0.008163%; for `CCOCC1COCCC12CCN(C(=O)C1=CCCCC1)CC2` (stereo not drawn) it is 5.493%.
To `CS(=O)(=O)N1C[C@@H](Oc2ccccn2)[C@H]2OCCC[C@H]21.O=C(O)C(F)(F)F` belongs 12.05%; to `COC(=O)c1ccc(N2CCN(CC(=O)NC(N)=O)C(C)C2)cc1` (stereo not drawn), 126.9%; to `CC1CN(C2CCN(Cc3nccn3CC(F)(F)F)CC2)CCO1` (stereo not drawn), -6.653%.
To `CCN(CC)C(=O)CC[C@@H]1CNC(=O)[C@@H]2C[C@H](NC(=O)C3CC3)CN12` belongs -0.8785%; to `O=C(O)C(F)(F)F.O=S(=O)(c1cccs1)N1CC[C@@H](O)[C@@H]1Cc1ccncc1`, 6.31%; to `CC(C)c1ccn(C2(C(=O)O)CCN(c3cc(C(N)=O)ccn3)CC2)n1`, 10.23%.
`CCSCCn1cc(-c2ncc[nH]2)nn1`: the “Percent Effect” value is on record as 7.304%.
To `c1ccc(-c2nc(SCc3nnc(C4CC4)o3)n[nH]2)nc1` belongs -8.457%; to `COCC(=O)N[C@@H]1CN(Cc2c[nH]nc2-c2cccs2)C[C@H]1O`, 113.8%; to `c1cnc(NCc2n[nH]c3c2CCN(Cc2ccncc2)C3)nc1`, -7.099%.
The figure for `Cc1cccc(OCC(=O)N(C)C2CCN(CC3CCOC3)CC2)c1` (stereo not drawn) is -8.689%.
The figure for `Cc1nc(C(=O)N2CCN(C(=O)C3CCC3)[C@@H]3CS(=O)(=O)C[C@@H]32)cs1` is 7.717%.
For `CC1(C)Cc2cc(-c3cncn3CCNC3CCS(=O)(=O)C3)ccc2O1.Cl` (stereo not drawn), the “Percent Effect” value amounted to 102.8%.
To `Cc1ccc2[nH]c(CO[C@H]3CN(c4ccc(C#N)cn4)C[C@H]3F)nc2c1` belongs 0.4241%; to `CC(C(=O)NCc1ccnc(OC2CCCC2)c1)n1cncn1` (stereo not drawn), 10.69%.
As for `O=C(c1ccnnc1)N1CCO[C@H]2[C@@H](OCc3cccnc3)CC[C@@H]21`, the “Percent Effect” value amounted to -4.529%.
The figure for `O=C(NCc1ccccc1OCCO)Nc1ccc2c(c1)CCC2` is 17.01%.
The figure for `Cc1nn(CCO)c(C)c1CNC1CCOc2ccccc21.Cl` (stereo not drawn) is -2.726%; for `Cc1cc(C)c(CNC(=O)N2CCNC(=O)C2)c(=O)[nH]1` it is -6.191%.
To `Cn1c(Nc2ccc(F)cc2)c(C#N)c(=O)n(C)c1=O` belongs 7.851%.

Source of the values: ChEMBL document CHEMBL3988442, “University of Dundee, Small-Polar-MMV Screening Library” (2021).
